PubChem BioAssay (EPA / NIEHS)
The source made the active and inactive calls. Rule for the calls: active = hit-call score of the fitted dose curve at least 0.9, where 1 is the maximum; inactive = score below 0.9.

Key:
[1] = ATG_CRE_CIS: Attagene CIS-FACTORIAL HepG2 Assay for human cAMP Responsive Element (CRE) binding protein 3 (AID 2282926); conditions: HepG2 CRE cis-reporter, Attagene multiplexed mRNA; actives raise or lower the signal
Outline: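 Human liver HepG2, transient MRTU transfection, 24 h compound exposure. Total RNA → oligo(dT) RT → PCR → 6-FAM primer extension → HpaI cut → CE. Activity called both directions vs DMSO.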

[2] = ATG_CMV_CIS: Attagene CIS-FACTORIAL HepG2 Assay for human CMV (Internal Marker) (AID 2282928); conditions: HepG2 CMV promoter reporter, transcription factor profiling; actives raise or lower the signal;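 note: endpoint acts as a background internal control marker rather than a target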
Outline: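 HepG2 cells transiently transfected with multiple cis-regulated reporter units; 24 h compound exposure. Reporter mRNA quantified by RT-PCR, 6-FAM primer-extension labeling, HpaI digestion and capillary electrophoresis; bidirectional fitting against DMSO baseline.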

[3] = ATG_DR4_LXR_CIS: Attagene CIS-FACTORIAL HepG2 Assay for human Liver X Receptor (LXR), DR4 submotif (AID 2282929); conditions: HepG2 Attagene DR4 cis-reporter, mRNA transcription; actives raise or lower the signal
Outline: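 Endogenous factor activity at a DR4 cis-element is read as reporter mRNA in transiently transfected HepG2 cells. Exposure lasts 24 h; transcripts are amplified, fluorescently labelled and sized by capillary electrophoresis, with DMSO as baseline.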

[4] = molecular target: Aryl hydrocarbon receptor (Homo sapiens) (UniProt P35869); assay: ATG_Ahr_CIS: Attagene CIS-FACTORIAL HepG2 Assay for human Aryl Hydrocarbon Receptor (Ahr) (AID 2282930); conditions: HepG2 AhR cis-factorial reporter transcription; actives raise or lower the signal
Outline: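 HepG2 cells transiently transfected with cis-element-driven multiplexed reporter units; endogenous AhR activity read as reporter mRNA 24 h after dosing, via RT-PCR, 6-FAM labelling, HpaI digestion and capillary electrophoresis. Bidirectional fit relative to DMSO.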

[5] = ATG_AP_1_CIS: Attagene CIS-FACTORIAL HepG2 Assay for human Activator Protein 1 (AP-1) (AID 2282931); conditions: HepG2 Attagene cis-factorial AP-1 reporter mRNA; actives raise or lower the signal
Outline: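 Fluorescence of labelled PCR fragments separated by capillary electrophoresis gives reporter mRNA levels. HepG2 with transfected cis-regulated reporter units, 24 h exposure; DMSO serves as baseline for bidirectional curve fits.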

[6] = ATG_AP_2_CIS: Attagene CIS-FACTORIAL HepG2 Assay for human Activator Protein 2 (AP-2) (AID 2282932); conditions: HepG2 AP-2 cis-reporter, Attagene transcription factor profiling; actives raise or lower the signal
Outline: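 Multiplexed mRNA reporter assay in HepG2: cis-regulated units report endogenous factor activity after 24 h treatment. Fluorescence from capillary electrophoresis of RT-PCR products gives the signal, with DMSO as baseline.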

[7] = ATG_BRE_CIS: Attagene CIS-FACTORIAL HepG2 Assay for human Bone Morphogenetic Protein (BMP) Response Element (BRE) (AID 2282933); conditions: HepG2 BMP response element reporter, Attagene transcription factor profiling; actives raise or lower the signal
Outline: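 HepG2 cells transiently transfected with CIS reporter units (endogenous TF activity, BMP response element), dosed 24 h. Reporter mRNA quantified by RT-PCR, fluorescent labelling and capillary electrophoresis; bidirectional fit vs DMSO baseline.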

[8] = molecular target: Retinoic acid receptor alpha (Homo sapiens) (UniProt P10276); assay: ATG_DR5_RAR_CIS: Attagene CIS-FACTORIAL HepG2 Assay for human Retinoic Acid Receptor Alpha (RARE), DR5 submotif (AID 2282934); conditions: HepG2 Attagene cis-factorial RARE DR5 reporter, mRNA; actives raise or lower the signal
Outline: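 HepG2 cells transiently transfected with multiplexed reporter units; DR5 cis-element drives reporter through endogenous transcription factors. After 24 h dosing, reporter mRNA quantified by RT-PCR, fluorescent labeling, HpaI digestion and capillary electrophoresis; bidirectional fitting versus DMSO.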

[9] = molecular target: Transcription factor E2F1 (Homo sapiens) (UniProt Q01094); assay: ATG_E2F_CIS: Attagene CIS-FACTORIAL HepG2 Assay for human E2F Transcription Factor 1 (AID 2282935); conditions: HepG2 Attagene cis-reporter, E2F reporter RNA transcripts; actives raise or lower the signal
Outline: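 Measures reporter transcript levels via RT-PCR with capillary electrophoresis detection in HepG2 cells harboring cis-regulated reporter units; 24 h post-dose; bidirectional curve fitting with DMSO as baseline.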

[10] = ATG_E_Box_CIS: Attagene CIS-FACTORIAL HepG2 Assay for human Enhancer Box (E-box) (AID 2282936); conditions: HepG2 E-box cis-reporter transcription, actives raise or lower the signal
Outline: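 First, HepG2 cells receive multiple cis-regulated reporter constructs by transient transfection. Next, chemicals are applied for 24 h. Finally, reporter mRNA is quantified via RT-PCR and capillary electrophoresis, with DMSO as baseline.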

[11] = ATG_M_61_CIS: Attagene CIS-FACTORIAL HepG2 Assay for M61 Transcription Factor (Internal Marker) (AID 2282937); conditions: HepG2 Attagene CIS-FACTORIAL M61 internal marker reporter; actives raise or lower the signal
Outline: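 This endpoint serves as an internal background control within a multiplexed HepG2 cis-reporter panel. Cells are exposed for 24 h; reporter mRNA is amplified, fluorescently labelled and sized by capillary electrophoresis, with DMSO as negative control.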

[12] = ATG_EGR_CIS: Attagene CIS-FACTORIAL HepG2 Assay for human Early Growth Response 1 (EGR1) (AID 2282938); conditions: HepG2 Attagene CIS-FACTORIAL EGR reporter mRNA; actives raise or lower the signal
Outline: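 HepG2, transient MRTU transfection (cis promoters), 24 h compound. RNA → RT (oligo-dT) → PCR → 6-FAM labelling → HpaI cut → CE fluorescence. Bidirectional fit, DMSO baseline.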

[13] = ATG_M_19_CIS: Attagene CIS-FACTORIAL HepG2 Assay for M19 Transcription Factor (Internal Marker) (AID 2282939); conditions: HepG2 Attagene CIS-FACTORIAL M19 internal marker reporter; actives raise or lower the signal
Outline: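 HepG2 cells transiently transfected with cis-regulated multiplexed reporter units, dosed 24 h. Reporter mRNA quantified by RT-PCR and capillary electrophoresis; internal background marker fitted bidirectionally versus DMSO.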

[14] = ATG_ERE_CIS: Attagene CIS-FACTORIAL HepG2 Assay for Estrogen Response Element (ERE) (AID 2282940); conditions: HepG2 ERE cis-reporter, Attagene RNA transcript; actives raise or lower the signal
Outline: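 HepG2 cells transiently transfected with multiplexed cis-element reporter units, measuring endogenous transcription factor activity; ERE reporter mRNA quantified after 24 h exposure by RT-PCR, fluorescent labelling, HpaI digestion and capillary electrophoresis. Bidirectional change versus DMSO.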

[15] = ATG_Ets_CIS: Attagene CIS-FACTORIAL HepG2 Assay for human Erythroblast Transformation Specific (ETS) (AID 2282941); conditions: HepG2 ETS cis-reporter transcription, actives raise or lower the signal
Outline: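 HepG2 cells transiently transfected with cis-promoter reporter transcription units were dosed for 24 h; reporter mRNA was measured by RT-PCR, 6-FAM primer extension, HpaI digestion and capillary electrophoresis, with bidirectional fitting against DMSO baseline.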

[16] = molecular target: Hepatocyte nuclear factor 3-beta (Homo sapiens) (UniProt Q9Y261); assay: ATG_FoxA2_CIS: Attagene CIS-FACTORIAL HepG2 Assay for human Forkhead box A2 (FOXA2) (AID 2282942); conditions: HepG2 cis-reporter transcription factor activity, 24 h; actives raise or lower the signal
Outline: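 Cells: HepG2, transient multiplex reporter transfection. Exposure 24 h. Detection: reporter-specific RT-PCR, fluorescent labelling, restriction digest, capillary electrophoresis. Analysis: bidirectional curve fit, DMSO as negative control.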

[17] = ATG_FoxO_CIS: Attagene CIS-FACTORIAL HepG2 Assay for human Forkhead box O (FoxO) (AID 2282943); conditions: HepG2 Attagene cis-reporter, FoxO element, mRNA; actives raise or lower the signal
Outline: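 HepG2 cells transiently transfected with cis-element-driven reporter units report endogenous FoxO activity. After 24 h chemical exposure, reporter mRNA quantified by RT-PCR, fluorescent labeling, HpaI digestion and capillary electrophoresis; bidirectional fit versus DMSO.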

[18] = ATG_GATA_CIS: Attagene CIS-FACTORIAL HepG2 Assay for human GATA Binding Protein (AID 2282944); conditions: HepG2 GATA cis-element reporter, Attagene multiplex mRNA; actives raise or lower the signal
Outline: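 HepG2 cells transiently transfected with multiplexed cis-element reporter units measure endogenous GATA activity; after 24 h compound exposure, reporter mRNA quantified by RT-PCR and capillary electrophoresis. Changes fitted in both directions vs DMSO.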

[19] = molecular target: CCAAT/enhancer-binding protein beta (Homo sapiens) (UniProt P17676); assay: ATG_C_EBP_CIS: Attagene CIS-FACTORIAL HepG2 Assay for human CCAAT/Enhancer Binding Protein (C/EBP) beta (AID 2282927); conditions: HepG2 Attagene cis-factorial transcription factor reporter; actives raise or lower the signal
Outline: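 HepG2 transiently transfected with multiplexed reporter units under cis-regulatory promoters reporting endogenous C/EBPb activity. After 24 h exposure, reporter mRNA assayed by RT-PCR, fluorescent labelling, HpaI digestion and capillary electrophoresis; bidirectional fitting versus DMSO.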

Measured: AC50

Transcription factor E2F1 (Homo sapiens), sequence (Q01094 whole entry, looked up): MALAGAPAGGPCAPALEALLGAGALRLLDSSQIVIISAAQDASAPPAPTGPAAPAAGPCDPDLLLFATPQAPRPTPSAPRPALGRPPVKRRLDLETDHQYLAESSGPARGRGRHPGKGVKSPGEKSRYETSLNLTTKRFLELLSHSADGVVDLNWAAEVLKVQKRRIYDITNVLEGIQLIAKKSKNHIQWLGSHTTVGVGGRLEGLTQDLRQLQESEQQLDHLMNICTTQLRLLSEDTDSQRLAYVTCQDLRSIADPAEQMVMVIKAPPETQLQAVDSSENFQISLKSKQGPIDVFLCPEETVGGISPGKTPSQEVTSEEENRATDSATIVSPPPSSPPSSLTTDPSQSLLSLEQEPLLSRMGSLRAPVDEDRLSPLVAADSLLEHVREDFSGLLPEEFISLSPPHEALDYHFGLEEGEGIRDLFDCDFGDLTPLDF
Aryl hydrocarbon receptor (Homo sapiens), sequence (P35869 whole entry, looked up): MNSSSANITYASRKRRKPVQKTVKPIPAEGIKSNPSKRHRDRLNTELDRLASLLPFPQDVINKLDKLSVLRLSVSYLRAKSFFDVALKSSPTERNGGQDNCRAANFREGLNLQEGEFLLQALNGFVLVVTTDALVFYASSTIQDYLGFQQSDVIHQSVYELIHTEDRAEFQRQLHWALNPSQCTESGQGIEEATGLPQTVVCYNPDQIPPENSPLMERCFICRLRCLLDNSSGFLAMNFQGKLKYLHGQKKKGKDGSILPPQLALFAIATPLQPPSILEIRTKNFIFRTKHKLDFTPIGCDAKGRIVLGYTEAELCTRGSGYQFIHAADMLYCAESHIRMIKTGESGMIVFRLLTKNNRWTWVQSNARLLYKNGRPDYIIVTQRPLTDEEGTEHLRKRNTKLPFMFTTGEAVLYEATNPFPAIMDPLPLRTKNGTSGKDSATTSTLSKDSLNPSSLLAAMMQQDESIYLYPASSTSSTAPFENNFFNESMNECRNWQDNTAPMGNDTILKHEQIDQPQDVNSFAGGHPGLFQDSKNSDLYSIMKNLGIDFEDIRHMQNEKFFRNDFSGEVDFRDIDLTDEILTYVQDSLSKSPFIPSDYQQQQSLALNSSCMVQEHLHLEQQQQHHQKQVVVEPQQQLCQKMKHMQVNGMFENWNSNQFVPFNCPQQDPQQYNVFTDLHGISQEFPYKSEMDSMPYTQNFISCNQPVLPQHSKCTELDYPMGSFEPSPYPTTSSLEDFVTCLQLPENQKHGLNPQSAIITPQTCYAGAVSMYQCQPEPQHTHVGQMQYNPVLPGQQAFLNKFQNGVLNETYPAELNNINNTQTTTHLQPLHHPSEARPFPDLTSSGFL
CCAAT/enhancer-binding protein beta (Homo sapiens), sequence (P17676 whole entry, looked up): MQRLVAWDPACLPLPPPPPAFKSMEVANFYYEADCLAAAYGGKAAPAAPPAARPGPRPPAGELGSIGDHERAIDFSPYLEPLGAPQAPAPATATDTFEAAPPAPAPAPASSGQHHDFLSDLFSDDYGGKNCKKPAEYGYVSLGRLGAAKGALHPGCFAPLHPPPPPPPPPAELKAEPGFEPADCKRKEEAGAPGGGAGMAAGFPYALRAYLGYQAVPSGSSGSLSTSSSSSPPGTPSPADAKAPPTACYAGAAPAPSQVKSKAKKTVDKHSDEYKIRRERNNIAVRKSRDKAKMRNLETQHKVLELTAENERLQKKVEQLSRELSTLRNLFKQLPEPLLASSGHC
Hepatocyte nuclear factor 3-beta (Homo sapiens), sequence (Q9Y261 whole entry, looked up): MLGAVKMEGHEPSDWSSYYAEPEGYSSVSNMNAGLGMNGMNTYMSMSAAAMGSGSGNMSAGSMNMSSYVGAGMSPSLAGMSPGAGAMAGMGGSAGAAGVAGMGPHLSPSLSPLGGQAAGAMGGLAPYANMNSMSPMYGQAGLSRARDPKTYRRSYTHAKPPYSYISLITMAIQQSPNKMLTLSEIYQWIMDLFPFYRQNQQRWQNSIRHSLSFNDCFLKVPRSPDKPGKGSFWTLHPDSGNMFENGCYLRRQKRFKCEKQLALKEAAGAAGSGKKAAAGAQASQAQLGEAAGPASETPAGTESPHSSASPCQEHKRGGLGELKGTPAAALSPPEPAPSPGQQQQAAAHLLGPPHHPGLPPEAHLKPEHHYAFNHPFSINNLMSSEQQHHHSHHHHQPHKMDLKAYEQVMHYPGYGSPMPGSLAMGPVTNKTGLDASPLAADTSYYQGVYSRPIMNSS
Retinoic acid receptor alpha (Homo sapiens), sequence (P10276 whole entry, looked up): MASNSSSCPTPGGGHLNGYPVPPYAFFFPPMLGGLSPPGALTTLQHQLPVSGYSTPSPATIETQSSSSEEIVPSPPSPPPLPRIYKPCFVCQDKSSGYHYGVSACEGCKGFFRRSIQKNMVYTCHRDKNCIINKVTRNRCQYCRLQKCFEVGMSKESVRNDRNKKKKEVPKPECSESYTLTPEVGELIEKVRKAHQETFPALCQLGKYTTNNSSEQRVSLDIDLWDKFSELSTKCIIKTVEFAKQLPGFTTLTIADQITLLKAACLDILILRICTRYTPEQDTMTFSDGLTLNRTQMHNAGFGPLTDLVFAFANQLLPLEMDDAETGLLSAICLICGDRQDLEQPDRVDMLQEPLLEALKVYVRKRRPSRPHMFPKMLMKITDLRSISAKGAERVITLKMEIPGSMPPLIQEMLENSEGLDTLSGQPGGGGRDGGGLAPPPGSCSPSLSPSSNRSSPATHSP

O=C(O)C1=NN(c2ccc(S(=O)(=O)O)cc2)C(=O)C1
not listed: [19]
inactive: all other assays above

CCCC(O)C(CC)CO (configuration not stated)
not listed: [2] | [7] | [8]
inactive: all other assays above

OCCN1CCOCC1
active: [14] 21.4 µM
not listed: [2] | [4]
inactive: all other assays above

C=CCOC(=O)/C=C\C(=O)OCC=C
active: [1] 27.1 µM | [3] 27.9 µM | [4] 61.2 µM | [6] 21.7 µM | [12] 34.3 µM | [15] 13.2 µM | [17] 101 µM
not listed: [2] | [8] | [9]
inactive: all other assays above
